# Measurements taken from the supplement of paper PMC8728848.
# The sample as a whole holds a higher share of the strongest signals than the screen did.
# B1: FliC (Clostridium difficile) (protein)
# chain: MRVNTNVSALIANNQMGRNVNGQSKSMEKLSSGVRIKRAADDAAGLAISEKMRAQIKGLDQAGRNVQDGISVVQTAEGSLEETGNILQRMRTLSLQSANEINNTEEREKIADELTQLKDEIERISSSTEFNGKKLLDGTSSTIRLQVGASYGTNVSGTSNNNNEIKIQLVNTASIMASAGITTASIGSMKAGGTTGTDAAKTMVSSLDAALKSLNSSRAKLGAQQNRLESTQNNLNNTLENVTAAESRIRDTDVASEMVNLSKMNILVQASQSMLAQANQQPQGVLQLLG
# Legend:
# Assay in all cases: glycan array binding signal (z-score within array); higher = stronger binding
# Settings in all cases: glycan notation: IUPAC condensed, linker removed
# GalNAc(b1-3)Gal = molecular target: GalNAc(b1-3)Gal
# Outline: (§1)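 Columns mapping to the same glycan were averaged after glycan names were converted to IUPAC-condensed notation. The data come from 3228 arrays in the Consortium for Functional Glycomics database, limited to those with an available protein sequence. Binding is reported as a within-array Z-score averaged across arrays of one protein sequence and across linkers.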
# GalNAc6S(b1-4)GlcNAc = molecular target: GalNAc6S(b1-4)GlcNAc
# Outline: as §1
# Glc(b1-6)Glc = molecular target: Glc(b1-6)Glc
# Outline: as §1
# [1] = molecular target: GlcNAc(a1-4)Gal(b1-3)GlcNAc
# Outline: as §1
# [2] = molecular target: GlcNAc(b1-2)Man(a1-3)[GlcNAc(b1-2)Man(a1-6)]Man(b1-4)GlcNAc(b1-4)[Fuc(a1-6)]GlcNAc
# Outline: as §1
# [3] = molecular target: GlcNAc(b1-3)Gal(b1-4)GlcNAc(b1-2)[GlcNAc(b1-3)Gal(b1-4)GlcNAc(b1-6)]Man(a1-6)[GlcNAc(b1-3)Gal(b1-4)GlcNAc(b1-2)Man(a1-3)]Man(b1-4)GlcNAc(b1-4)GlcNAc
# Outline: as §1
# [4] = molecular target: GlcNAc(b1-3)Gal(b1-4)GlcNAc(b1-3)Gal(b1-4)GlcNAc(b1-2)Man(a1-3)[GlcNAc(b1-3)Gal(b1-4)GlcNAc(b1-3)Gal(b1-4)GlcNAc(b1-2)Man(a1-6)]Man(b1-4)GlcNAc(b1-4)GlcNAc
# Outline: as §1
# [5] = molecular target: GlcNAc(b1-3)Gal(b1-4)GlcNAc(b1-3)Gal(b1-4)GlcNAc(b1-3)Gal(b1-4)GlcNAc(b1-2)Man(a1-3)[GlcNAc(b1-3)Gal(b1-4)GlcNAc(b1-3)Gal(b1-4)GlcNAc(b1-3)Gal(b1-4)GlcNAc(b1-2)Man(a1-6)]Man(b1-4)GlcNAc(b1-4)[Fuc(a1-6)]GlcNAc
# Outline: as §1
# [6] = molecular target: GlcNAc(b1-3)Gal(b1-4)GlcNAc(b1-3)Gal(b1-4)GlcNAc(b1-3)Gal(b1-4)GlcNAc(b1-3)Gal(b1-4)GlcNAc(b1-2)Man(a1-3)[GlcNAc(b1-3)Gal(b1-4)GlcNAc(b1-3)Gal(b1-4)GlcNAc(b1-3)Gal(b1-4)GlcNAc(b1-3)Gal(b1-4)GlcNAc(b1-2)Man(a1-6)]Man(b1-4)GlcNAc(b1-4)[Fuc(a1-6)]GlcNAc
# Outline: as §1
# [7] = molecular target: GlcNAc(b1-3)[GlcNAc(b1-6)]Gal(b1-4)GlcNAc
# Outline: as §1
# GlcNAc(b1-6)GalNAc = molecular target: GlcNAc(b1-6)GalNAc
# Outline: as §1
# [8] = molecular target: GlcNAc6S(b1-3)Gal(b1-4)GlcNAc
# Outline: as §1
# [9] = molecular target: Man(a1-2)Man(a1-6)[Man(a1-3)]Man(a1-6)[Man(a1-2)Man(a1-2)Man(a1-3)]Man
# Outline: as §1
# Man(a1-3)[Man(a1-6)]Man = molecular target: Man(a1-3)[Man(a1-6)]Man
# Outline: as §1
# [10] = molecular target: Man(a1-3)[Man(a1-6)]Man(a1-6)[Man(a1-2)Man(a1-3)]Man(b1-4)GlcNAc(b1-4)GlcNAc
# Outline: as §1
# [11] = molecular target: Neu5Ac(a2-3)Gal(b1-3)GlcNAc(b1-2)Man(a1-3)[GlcNAc(b1-4)][Neu5Ac(a2-3)Gal(b1-3)GlcNAc(b1-2)Man(a1-6)]Man(b1-4)GlcNAc(b1-4)GlcNAc
# Outline: as §1
# [12] = molecular target: Neu5Ac(a2-3)Gal(b1-3)GlcNAc(b1-4)Gal(b1-4)Glc
# Outline: as §1
# [13] = molecular target: Neu5Ac(a2-3)Gal(b1-3)[Neu5Ac(a2-6)]GlcNAc(b1-3)[Fuc(a1-3)[Gal(b1-4)]GlcNAc(b1-6)]Gal(b1-4)Glc
# Outline: as §1
# [14] = molecular target: Neu5Ac(a2-3)Gal(b1-4)GlcNAc(b1-2)[Neu5Ac(a2-3)Gal(b1-4)GlcNAc(b1-6)]Man(a1-6)[Neu5Ac(a2-3)Gal(b1-4)GlcNAc(b1-2)Man(a1-3)]Man(b1-4)GlcNAc(b1-4)GlcNAc
# Outline: as §1
# [15] = molecular target: Neu5Ac(a2-3)Gal(b1-4)GlcNAc(b1-3)Gal(b1-4)GlcNAc(b1-2)Man(a1-3)[Neu5Ac(a2-3)Gal(b1-4)GlcNAc(b1-3)Gal(b1-4)GlcNAc(b1-2)Man(a1-6)]Man(b1-4)GlcNAc(b1-4)GlcNAc
# Outline: as §1
# [16] = molecular target: Neu5Ac(a2-3)Gal(b1-4)GlcNAc(b1-3)Gal(b1-4)GlcNAc(b1-3)Gal(b1-4)GlcNAc(b1-2)Man(a1-3)[Neu5Ac(a2-3)Gal(b1-4)GlcNAc(b1-3)Gal(b1-4)GlcNAc(b1-3)Gal(b1-4)GlcNAc(b1-2)Man(a1-6)]GalNAc
# Outline: as §1
# [17] = molecular target: Neu5Ac(a2-3)Gal(b1-4)GlcNAc(b1-3)Gal(b1-4)GlcNAc(b1-3)GalNAc
# Outline: as §1
# [18] = molecular target: Neu5Ac(a2-3)Gal6S(b1-4)[Fuc(a1-3)]GlcNAc
# Outline: as §1
# [19] = molecular target: Neu5Ac(a2-6)Gal(b1-4)GlcNAc(b1-2)Man(a1-3)[Gal(b1-4)GlcNAc(b1-2)Man(a1-6)]Man(b1-4)GlcNAc(b1-4)GlcNAc
# Outline: as §1
# [20] = molecular target: Neu5Ac(a2-6)Gal(b1-4)GlcNAc(b1-2)Man(a1-3)[GlcNAc(b1-2)Man(a1-6)]Man(b1-4)GlcNAc(b1-4)GlcNAc
# Outline: as §1
# [21] = molecular target: Neu5Ac(a2-6)Gal(b1-4)GlcNAc(b1-3)Gal(b1-4)GlcNAc(b1-3)Gal(b1-4)GlcNAc(b1-2)Man(a1-3)[Neu5Ac(a2-6)Gal(b1-4)GlcNAc(b1-3)Gal(b1-4)GlcNAc(b1-3)Gal(b1-4)GlcNAc(b1-2)Man(a1-6)]GalNAc
# Outline: as §1
# [22] = molecular target: Neu5Ac(a2-6)Gal(b1-4)GlcNAc(b1-6)[Gal(b1-3)GlcNAc(b1-3)]Gal(b1-4)Glc
# Outline: as §1
# Neu5Ac(a2-8)Neu5Ac = molecular target: Neu5Ac(a2-8)Neu5Ac
# Outline: as §1
# [23] = molecular target: Neu5Ac(a2-8)Neu5Ac(a2-3)[GalNAc(b1-4)]Gal(b1-4)Glc
# Outline: as §1
binder,measurement,setting,value
B1,glycan array binding signal (z-score),GalNAc(b1-3)Gal,-0.175
same,glycan array binding signal (z-score),GalNAc6S(b1-4)GlcNAc,0.047
same,glycan array binding signal (z-score),Glc(b1-6)Glc,1.72
same,glycan array binding signal (z-score),[1],0.947
same,glycan array binding signal (z-score),[2],0.458
same,glycan array binding signal (z-score),[3],3
same,glycan array binding signal (z-score),[4],0.372
same,glycan array binding signal (z-score),[5],-0.149
same,glycan array binding signal (z-score),[6],-0.369
same,glycan array binding signal (z-score),[7],-0.057
same,glycan array binding signal (z-score),GlcNAc(b1-6)GalNAc,-0.08
same,glycan array binding signal (z-score),[8],0.071
same,glycan array binding signal (z-score),[9],0.153
same,glycan array binding signal (z-score),Man(a1-3)[Man(a1-6)]Man,-0.471
same,glycan array binding signal (z-score),[10],3.18
same,glycan array binding signal (z-score),[11],0.514
same,glycan array binding signal (z-score),[12],0.17
same,glycan array binding signal (z-score),[13],-0.645
same,glycan array binding signal (z-score),[14],-0.275
same,glycan array binding signal (z-score),[15],1.02
same,glycan array binding signal (z-score),[16],6.63
same,glycan array binding signal (z-score),[17],-0.31
same,glycan array binding signal (z-score),[18],-0.433
same,glycan array binding signal (z-score),[19],-0.515
same,glycan array binding signal (z-score),[20],0.511
same,glycan array binding signal (z-score),[21],2.32
same,glycan array binding signal (z-score),[22],-0.577
same,glycan array binding signal (z-score),Neu5Ac(a2-8)Neu5Ac,-0.234
same,glycan array binding signal (z-score),[23],-0.626
